Active and inactive are the calls of the source.
How the values were obtained:
Albumin (Bos taurus) = Albumin (Bos taurus) (UniProt P02769); test: bovine serum albumin binders on microarray, profiling panel, artefact control for SMM control protein annotation, biochemical, small-molecule microarray, Alexa647 label, 635/667 nm fluorescence (AID 1118); conditions: BSA-A647 binding, fluorescence 635 nm, higher = more signal;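 further: score merges 667 nm emission intensity and signal-to-noise per printed compound spot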
[1] = small-molecule microarray binders of probe aXIP, primary screen, biochemical, NeuroSMM set, 635/667 nm fluorescence (AID 1119); conditions: higher = more signal, called active from +8 up or from −8 down;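 further: probe is the protein aXip251-270 applied at 1 µg/mL to compound-printed slides; binding of probe to printed compounds measured as 667 nm fluorescence plus signal to noise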
[2] = small-molecule binders of probe aNOTCH3, primary screen, biochemical, small-molecule microarray, 635/667 nm fluorescence (AID 1120); conditions: higher = more signal;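 further: probe is a biotin-tagged antibody raised against NOTCH3 rather than NOTCH3 protein; score merges spot fluorescence near 667 nm with spot signal to noise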
[3] = small-molecule binders of probe aNOTCH2, primary screen, biochemical, small-molecule microarray, 635/667 nm fluorescence (AID 1121); conditions: higher = more signal;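 further: score merges feature fluorescence read at 667 nm with its signal to noise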
[4] = target: Carbonic anhydrase 2 (Homo sapiens) (UniProt P00918); test: CAII small-molecule binders, profiling panel, biochemical, small-molecule microarray, Alexa647-labelled CAII (AID 1122); conditions: CAII-A647 binding fluorescence, higher = more signal
[5] = COS7 lysate on small-molecule microarray, probe aHis, 635 nm (AID 1123); conditions: COS7 cell lysate, fluorescence, higher = more signal;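 further: z-score combines 667nm fluorescence intensity with signal-to-noise per printed compound spot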
[6] = compound binding in COS7 lysate, probe aLAP1, primary screen, cell lysate, small-molecule microarray (AID 1124); conditions: probe aLAP1, fluorescence, higher = more signal;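 further: lysate comes from COS7 cells expressing LAP1 and is applied at 0.3 µg/mL; score merges spot fluorescence near 667 nm with signal-to-noise over triplicate slides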
Sam68 (KHDRBS1) = test: Sam68 small-molecule binders, primary screen, biochemical, small-molecule microarray, 635 nm fluorescence (AID 1125); conditions: small-molecule microarray binding, higher = more signal;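 further: score merges 667 nm channel intensity with signal to noise over triplicate slides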
[7] = test system: Chordin-like protein 2 (CHRDL2); test: CHRDL2 small-molecule binders, primary screen, biochemical, small-molecule microarray, 635 nm fluorescence (AID 1126); conditions: small-molecule microarray binding, fluorescence 635 nm; higher = more signal;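 further: printed compound slides probed with Chrdl2 protein at 4 µg/mL for 1 h at 4 C; score merges 667 nm emission intensity with signal to noise over three replicate slides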
[8] = target: Concanavalin-A (Canavalia ensiformis) (UniProt P02866); test: ConA small-molecule binders, primary screen, artefact control for SMM control protein annotation, biochemical, small-molecule microarray, Alexa647 label, 635 nm (AID 1127); conditions: ConA-A647 binding fluorescence, higher = more signal;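 further: z combines 667 nm emission intensity with signal-to-noise across three replicate slides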
[9] = anti-His antibody binders, primary screen, artefact control for SMM control protein annotation, biochemical, small-molecule microarray, 635 nm fluorescence (AID 1128); conditions: anti-His Alexa647 antibody binding, higher = more signal;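 further: score merges feature fluorescence with signal-to-noise for each printed compound spot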
[10] = test system: Human papillomavirus type 1a E7 protein (residues 1-88); test: HPV1a E7 small-molecule binders, primary screen, biochemical, small-molecule microarray, residues 1-88, 635 nm (AID 1129); conditions: small-molecule microarray binding, fluorescence 635 nm; higher = more signal
[11] = target: Focal adhesion kinase 1 (Homo sapiens) (UniProt Q05397); test: small-molecule microarray binders of FAK, primary screen, biochemical, 635/667 nm fluorescence, BSA, DTT (AID 1130); conditions: PTK2 binding, 635 nm fluorescence, higher = more signal;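 further: composite of spot emission at 667 nm and signal to noise over triplicate slides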
[12] = test system: Fibrinogen (Alexa647-labelled); test: fibrinogen binders on compound microarrays, profiling panel, artefact control for SMM control-protein annotation, biochemical, small-molecule microarray, 635/667 nm fluorescence (AID 1131); conditions: fibrinogen-A647 binding fluorescence, higher = more signal;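 further: z-score merges 667 nm fluorescence with per-spot signal-to-noise over triplicate slides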
[13] = target: Follistatin (Homo sapiens) (UniProt P19883); test: follistatin binders on small-molecule microarrays, primary screen, biochemical, small-molecule microarray, 635/667 nm fluorescence (AID 1132); conditions: FST binding, 635 nm fluorescence, higher = more signal
[14] = target: Fibroblast growth factor 2 (Homo sapiens) (UniProt P09038); test: FGF2 binders on small-molecule microarrays, primary screen, biochemical, small-molecule microarray, 635/667 nm fluorescence (AID 1133); conditions: small-molecule microarray binding, FGF2, fluorescence 635/667; higher = more signal
[15] = mitochondrial membrane potential change in A549 cells, profiling panel, cell-based, JC-1 fluorescence, basal, 24 h, 100 nL (AID 1138); conditions: higher = more signal;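 further: A549 lung adenocarcinoma cells under basal conditions with no added stimulus; test concentration not given here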
Lefty1 = Lefty1 binders on small-molecule microarrays, primary screen, biochemical, small-molecule microarray, 635/667 nm fluorescence (AID 1139); conditions: small-molecule microarray binding, fluorescence 635/667; higher = more signal
[16] = test system: wheat germ agglutinin (Triticum aestivum), Alexa647-labelled; test: wheat germ agglutinin binders on compound microarrays, profiling panel, artefact control for SMM control-protein annotation, biochemical, small-molecule microarray, 635/667 nm fluorescence (AID 1140); conditions: WGA-A647 binding, 635 nm fluorescence, higher = more signal;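 further: score merges 667 nm feature emission with signal to noise over triplicate slides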
[17] = target: Luciferin 4-monooxygenase (Photinus pyralis) (UniProt P08659); test: firefly luciferase enzyme inhibitors, primary screen, biochemical, luminescence, purified enzyme, 2006 set (AID 1141); conditions: SteadyGlo luminescence, 30 min, higher = more signal, called active from +8 up or from −8 down;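 further: cell-free assay with purified firefly luciferase at 100 ng per well in PBS; test concentration not given here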
Sequence of Luciferin 4-monooxygenase (Photinus pyralis) (P08659 whole entry, looked up): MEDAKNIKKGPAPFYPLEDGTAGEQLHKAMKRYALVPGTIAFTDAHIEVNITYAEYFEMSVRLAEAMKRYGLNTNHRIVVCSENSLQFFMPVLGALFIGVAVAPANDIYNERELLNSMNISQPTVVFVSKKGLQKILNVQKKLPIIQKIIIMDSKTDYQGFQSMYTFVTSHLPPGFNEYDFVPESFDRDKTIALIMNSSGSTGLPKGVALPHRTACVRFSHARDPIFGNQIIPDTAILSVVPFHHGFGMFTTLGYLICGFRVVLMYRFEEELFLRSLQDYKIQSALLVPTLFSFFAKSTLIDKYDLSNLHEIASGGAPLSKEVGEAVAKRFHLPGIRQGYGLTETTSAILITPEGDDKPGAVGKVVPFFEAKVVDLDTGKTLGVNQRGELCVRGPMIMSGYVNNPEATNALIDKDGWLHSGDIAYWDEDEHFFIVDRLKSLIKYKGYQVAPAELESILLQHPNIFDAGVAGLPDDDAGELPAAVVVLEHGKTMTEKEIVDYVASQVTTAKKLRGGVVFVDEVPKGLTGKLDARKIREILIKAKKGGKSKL

Sequence of Concanavalin-A (Canavalia ensiformis) (P02866 whole entry, looked up): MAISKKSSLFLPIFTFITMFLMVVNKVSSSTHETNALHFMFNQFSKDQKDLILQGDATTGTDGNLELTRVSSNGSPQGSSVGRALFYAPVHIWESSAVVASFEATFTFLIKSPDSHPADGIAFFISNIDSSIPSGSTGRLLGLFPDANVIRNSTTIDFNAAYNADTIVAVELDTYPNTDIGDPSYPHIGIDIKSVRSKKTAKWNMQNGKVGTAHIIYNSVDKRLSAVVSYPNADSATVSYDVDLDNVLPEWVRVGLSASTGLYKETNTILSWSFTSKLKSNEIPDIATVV
Sequence of Albumin (Bos taurus) (P02769 whole entry, looked up): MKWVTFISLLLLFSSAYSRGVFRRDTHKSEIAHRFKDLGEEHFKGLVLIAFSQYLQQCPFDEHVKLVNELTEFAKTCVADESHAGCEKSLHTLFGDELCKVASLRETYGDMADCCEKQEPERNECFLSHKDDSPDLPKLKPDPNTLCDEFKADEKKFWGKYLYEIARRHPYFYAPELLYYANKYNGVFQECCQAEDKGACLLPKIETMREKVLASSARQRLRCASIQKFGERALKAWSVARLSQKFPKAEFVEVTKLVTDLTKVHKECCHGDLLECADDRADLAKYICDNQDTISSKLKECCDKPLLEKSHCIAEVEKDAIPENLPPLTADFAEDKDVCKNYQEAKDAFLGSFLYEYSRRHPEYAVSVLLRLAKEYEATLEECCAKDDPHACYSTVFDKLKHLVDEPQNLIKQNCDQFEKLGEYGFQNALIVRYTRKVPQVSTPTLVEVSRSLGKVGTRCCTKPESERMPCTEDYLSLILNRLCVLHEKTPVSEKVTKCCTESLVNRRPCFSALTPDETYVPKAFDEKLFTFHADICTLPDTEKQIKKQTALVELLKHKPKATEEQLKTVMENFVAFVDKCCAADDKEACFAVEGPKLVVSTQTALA
Sequence of Follistatin (Homo sapiens) (P19883 whole entry, looked up): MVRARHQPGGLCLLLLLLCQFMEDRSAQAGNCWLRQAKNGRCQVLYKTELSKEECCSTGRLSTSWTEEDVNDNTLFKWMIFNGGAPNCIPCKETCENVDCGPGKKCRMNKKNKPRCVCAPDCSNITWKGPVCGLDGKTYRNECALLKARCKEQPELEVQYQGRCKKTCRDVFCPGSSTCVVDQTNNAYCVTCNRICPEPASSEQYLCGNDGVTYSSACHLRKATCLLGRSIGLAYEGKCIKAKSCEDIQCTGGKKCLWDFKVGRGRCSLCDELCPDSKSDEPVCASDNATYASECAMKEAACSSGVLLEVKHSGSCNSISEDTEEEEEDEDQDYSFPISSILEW
Sequence of Fibroblast growth factor 2 (Homo sapiens) (P09038 whole entry, looked up): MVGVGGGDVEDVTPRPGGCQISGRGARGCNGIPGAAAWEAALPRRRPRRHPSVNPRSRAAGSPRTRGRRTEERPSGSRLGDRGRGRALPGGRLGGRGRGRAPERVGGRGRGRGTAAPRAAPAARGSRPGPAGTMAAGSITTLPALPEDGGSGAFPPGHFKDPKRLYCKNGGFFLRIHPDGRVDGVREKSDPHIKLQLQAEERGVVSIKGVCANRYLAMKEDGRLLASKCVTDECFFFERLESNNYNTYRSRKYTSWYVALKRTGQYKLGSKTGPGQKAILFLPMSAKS
Sequence of Focal adhesion kinase 1 (Homo sapiens) (Q05397 whole entry, looked up): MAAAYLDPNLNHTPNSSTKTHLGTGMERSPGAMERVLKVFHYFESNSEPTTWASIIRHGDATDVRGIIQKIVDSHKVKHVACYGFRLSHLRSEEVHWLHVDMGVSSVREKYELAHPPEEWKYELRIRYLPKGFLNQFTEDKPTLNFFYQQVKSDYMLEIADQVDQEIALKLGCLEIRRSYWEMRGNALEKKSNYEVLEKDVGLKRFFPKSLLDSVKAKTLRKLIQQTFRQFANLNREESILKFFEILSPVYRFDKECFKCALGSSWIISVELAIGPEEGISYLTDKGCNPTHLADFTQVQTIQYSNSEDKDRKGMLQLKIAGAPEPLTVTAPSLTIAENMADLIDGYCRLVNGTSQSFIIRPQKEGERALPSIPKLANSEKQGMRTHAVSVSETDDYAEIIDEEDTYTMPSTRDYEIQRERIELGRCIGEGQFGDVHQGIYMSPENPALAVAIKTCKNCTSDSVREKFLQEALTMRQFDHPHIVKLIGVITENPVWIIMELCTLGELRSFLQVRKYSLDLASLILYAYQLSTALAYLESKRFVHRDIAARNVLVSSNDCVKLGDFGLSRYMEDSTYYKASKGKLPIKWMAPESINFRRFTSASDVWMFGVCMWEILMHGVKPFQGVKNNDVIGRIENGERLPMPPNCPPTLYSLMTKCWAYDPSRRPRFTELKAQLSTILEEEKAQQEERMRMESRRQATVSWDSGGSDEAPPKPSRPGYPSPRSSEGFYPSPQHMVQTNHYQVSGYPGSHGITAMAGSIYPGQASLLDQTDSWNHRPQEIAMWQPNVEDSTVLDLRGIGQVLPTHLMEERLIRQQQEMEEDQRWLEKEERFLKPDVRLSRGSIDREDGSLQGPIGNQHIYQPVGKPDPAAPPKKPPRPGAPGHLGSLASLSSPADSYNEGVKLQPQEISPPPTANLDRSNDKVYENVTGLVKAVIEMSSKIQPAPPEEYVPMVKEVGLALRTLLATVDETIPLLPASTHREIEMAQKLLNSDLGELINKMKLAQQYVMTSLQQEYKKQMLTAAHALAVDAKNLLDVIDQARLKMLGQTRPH

| Structure (SMILES) | composite z-score (Albumin (Bos taurus)) | composite Z-score [1] | composite z-score [2] | composite z-score [3] | composite z-score [4] | composite z-score [5] | composite z-score [6] | composite z-score (Sam68 (KHDRBS1)) | composite z-score [7] | composite z-score [8] | composite z-score [9] | composite z-score [10] | composite z-score [11] | composite z-score [12] | composite z-score [13] | composite z-score [14] | z-score [15] | composite z-score (Lefty1) | composite z-score [16] | z-score [17] |
| --- | --- | --- | --- | --- | --- | --- | --- | --- | --- | --- | --- | --- | --- | --- | --- | --- | --- | --- | --- | --- |
| C[N+](C)(C)CCCCNC(=O)[C@@H]1C[C@@H]2C(=O)N[C@@H](Cc3ccccc3)C(=O)N2[C@@H]1c1cccc(OCCO)c1 | -0.634 | 0.668 (inactive) | -0.217 | -0.199 | 0.66 | 0.959 | -0.15 | -0.174 | 1.04 | -0.504 | 3.38 | -0.636 | -0.449 | -1.23 | 1.32 | 1.55 | 1.21 | 0.245 | -1.02 | -1.75 (inactive) |
| C=C(CCCC)/C(=C/C[C@H](OC(=O)c1ccncc1)c1ccccc1OCCO)c1cnc2ccccc2c1 | 0.0803 | -0.153 (inactive) | 0.0259 | -0.182 | 0.862 | 1.25 | 0.406 | 1.16 | 0.66 | 1.14 | 0.997 | 1.08 | 0.166 | 0.47 | 1.27 | 0.912 | 0.957 | 1.14 | 1.14 | -0.372 (inactive) |
| CC(C)C[C@@H]1NC(=O)[C@@H]2C[C@H](C(=O)NCc3ccc(F)cc3)[C@H](c3cccc(OCCO)c3)N2C1=O | -0.972 | 0.532 (inactive) | -0.229 | -0.166 | 0.549 | 0.558 | 1.19 | 0.72 | 0.915 | 0.902 | 2.05 | 0.135 | 0.379 | -0.373 | 1.47 | 1.46 | 1.87 | 0.616 | -0.129 | -0.976 (inactive) |
| CC1CC/C=C\[C@H]2OC34C=CCN(Cc5ccccc5)C(=O)[C@H]3N(CCCO)C(=O)[C@@H]4C2C(=O)O1 (stereo not given in full) | -0.0908 | -0.422 (inactive) | -0.437 | -0.155 | 0.861 | -0.0465 | 1.25 | -0.649 | -0.933 | -0.841 | 0.522 | -0.67 | -0.364 | 0.623 | -0.838 | -0.536 | -0.178 | -0.215 | -0.176 | -0.483 (inactive) |
| CN1C(=O)C2C=CC(C(O)c3ccccc3)N(N(c3ccccc3)c3ccccc3)C2C1=O (stereo not given) | 0.273 | 0.22 (inactive) | 0.215 | 0.105 | 0.763 | 0.321 | 1.34 | -0.494 | 0.781 | -0.529 | 1.95 | -0.54 | 0.112 | 0.384 | 1.34 | -0.0637 | -0.516 | 0.03 | 0.489 | 1.07 (inactive) |
| CCCC[C@@H]1C[C@H]1[C@@H](NC(=O)c1cccs1)c1ccc(-c2ccccc2)cc1 | 0.1 | -0.252 (inactive) | 0.206 | -0.14 | 0.254 | 0.874 | -0.202 | 0.393 | 0.0355 | 0.432 | 0.433 | 0.852 | 0.0412 | 0.149 | 0.552 | -0.292 | 0.319 | 0.361 | 0.849 | 1.65 (inactive) |
| CCOC(=O)C[C@H]1[C@H](OC(=O)c2cc3ccccc3oc2=O)[C@@H](NC(=O)c2ccccc2)c2cc(OCCCO)ccc2N1C(=O)c1ccc2ccccc2n1 | -0.117 | 0.315 (inactive) | 0.0496 | 0.655 | 0.515 | 0.922 | 0.0418 | 0.845 | 0.651 | 0.821 | 0.255 | 0.625 | -0.148 | 0.586 | 1.19 | 0.563 | -0.339 | 0.87 | 0.345 | 0.409 (inactive) |
| CC(=O)n1cc(C(O)C2C=CC3C(=O)N(c4ccccc4)C(=O)C3N2Nc2ccc([N+](=O)[O-])cc2)c2ccccc21 (stereo not given) | 0.932 | 0.406 (inactive) | 0.0159 | 0.386 | 0.778 | 2.22 | 1.33 | 1.34 | -1.4 | 0.823 | 3.33 | 0.981 | 0.457 | 0.916 | 0.347 | -0.105 | -1.02 | -0.719 | 1.45 | 1.08 (inactive) |
| NC(=O)[C@@H]1[C@H]2C(=O)O[C@H](c3ccccc3)[C@H](c3ccccc3)N2[C@H](c2ccc(O)cc2)[C@@]12C(=O)Nc1ccccc12 | 0.257 | -0.622 (inactive) | -0.288 | -0.155 | 0.75 | 2.37 | 0.691 | 0.203 | -1.73 | -0.161 | -0.393 | -0.507 | 0.119 | -0.538 | -0.5 | -1.17 | -1.11 | -0.827 | 0.156 | -0.366 (inactive) |
| O=C1C2C=CC(C(O)c3cccc4ccccc34)N(Nc3ccccc3F)C2C(=O)N1c1ccccc1 (stereo not given) | 0.799 | 0.791 (inactive) | 0.614 | 0.0007 | 0.728 | 2.76 | 0.491 | 1.29 | -0.539 | 1.09 | 1.22 | 1.25 | 0.792 | 1 | 0.829 | -0.276 | -0.968 | 0.345 | 1.4 | 1.24 (inactive) |
